NFkB transloc pot = enhances IL-1B driven NFkB nuclear translocation. 0.3% of 94,000 active. activation, % at 2 µM. HUVEC IL-1B NFkB p65 nuclear translocation imaging;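 active means activation above 40%, about the mean plus 3 SD, also judged a hit on visual image review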;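 further: percent activation is computed from the nuclear over cytoplasmic p65 intensity ratio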
IL1B NFkB inh = blocks IL-1B driven NFkB nuclear translocation in HUVEC cells | HUVEC IL-1B NFkB p65 nuclear translocation imaging | inhibition, % at 2 µM | 0.43% of 94,000 active | AID 796;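 active means inhibition above about 30% together with a positive call from visual inspection of the well image, limit read from the data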;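 further: nuclear over cytoplasmic p65 intensity ratio measured by imaging; 0% = IL-1B stimulated DMSO wells and 100% = unstimulated DMSO wells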
HUVEC tox IL1B = HUVEC cytotoxicity counter-screen, IL-1B stimulated; cell count reduction, % at 2 µM; HUVEC cell count loss, Hoechst imaging; 0.41% of 94,000 active;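 active means cell count reduction more than 3 SD above the screen-wide mean, cut at about 70% in these data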;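 further: normalized per plate to untreated control cells as the no-loss baseline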
sEH inhibitor = soluble epoxide hydrolase (human) inhibition; recombinant human sEH enzymatic activity assay; inhibition, % at 2 µM; 0.34% of 91,000 active; AID 707; in the data active means inhibition above about 80%
Target sequence (P34913 whole entry, looked up): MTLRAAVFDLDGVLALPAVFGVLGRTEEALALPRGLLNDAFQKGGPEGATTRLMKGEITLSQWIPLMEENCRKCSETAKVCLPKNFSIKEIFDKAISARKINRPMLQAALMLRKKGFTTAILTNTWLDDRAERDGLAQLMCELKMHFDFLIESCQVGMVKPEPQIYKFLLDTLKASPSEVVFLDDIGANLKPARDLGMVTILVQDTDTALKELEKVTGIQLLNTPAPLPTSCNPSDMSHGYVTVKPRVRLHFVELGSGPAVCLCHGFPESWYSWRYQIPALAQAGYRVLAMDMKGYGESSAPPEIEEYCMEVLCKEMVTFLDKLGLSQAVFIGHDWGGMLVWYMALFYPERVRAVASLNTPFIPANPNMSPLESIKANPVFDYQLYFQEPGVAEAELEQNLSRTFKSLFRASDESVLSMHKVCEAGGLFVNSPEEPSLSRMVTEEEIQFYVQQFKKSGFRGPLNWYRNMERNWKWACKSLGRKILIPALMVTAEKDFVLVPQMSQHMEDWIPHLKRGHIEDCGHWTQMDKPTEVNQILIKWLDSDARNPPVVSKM
Cav32 inh = inhibitors of human Cav3.2 T-type calcium channel. AID 449739. O95180. B-score at 10 µM. Cav3.2-expressing cells, Fluo-4 calcium fluorescence FDSS; active compounds read low. 4% of 100,000 active;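 active means single-dose well whose peak fluorescence ratio is a statistical outlier from its plate by either plate-standardised score or position-corrected B-score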
sEH activator = increases human soluble epoxide hydrolase activity; 0.04% of 91,000 active; purified human sEH enzymatic activity, activator screen; P34913; activation, % at 2 µM; in the data active means activation above about 37%
* hit, by the source's call; / = no result given. Compounds with a hit are over-represented: about 4.6% of the library has one in this group of screens.

SMILES	NFkB transloc pot	IL1B NFkB inh	HUVEC tox IL1B	sEH inhibitor	Cav32 inh	sEH activator
CCCC(=Nc1ccc(N)cc1)C1=C(O)C(C(=O)OC)C(C)(C)CC1=O (centres undefined)	-2	2	-7	-1	-5.1*	1
CCN(CC)CCNC(=O)c1cc(Cl)c(N)cc1OC	/	/	/	/	0.7	/
Cc1ccc(C(C(=O)NCc2ccco2)N(C(=O)Cn2nnc3ccccc32)c2ccccc2)o1 (centres undefined)	-8	8	-83	8	/	-6
N#Cc1nc(Cc2ccccc2)oc1N1CCC(C(N)=O)CC1	/	/	/	-3	-0.81	3
O=C(Nc1ccc(F)c(Cl)c1)c1ccc2c(=O)n3c(nc2c1)CCCCC3	9	-9	-29	32	-7.7*	-32
CC(C)C(c1nnnn1C1CCCCC1)N1CCOCC1 (centres undefined)	-1	1	-13	-15	0.13	11
COc1ccc(S(=O)(=O)Nc2ccc(S(=O)(=O)Nc3ccc(F)cc3)cc2)cc1C	-12	12	26	0	-6.8*	6
COC(=O)Cn1c(=NC(=O)CSC(C)=O)sc2ccccc21	/	/	/	/	-6.2*	/
Cc1cc(Br)ccc1OCC(=O)N(Cc1nc(-c2ccccc2)no1)C(C)C	6	-6	-22	-8	-4.8*	6
CN(Cc1ccccc1)c1oc(COc2ccccc2F)nc1C#N	/	/	/	/	-4.5*	/
CC1CCCC(NC(=O)CSc2nnnn2C)C1C (centres undefined)	7	-7	2	/	-4.7*	/
Cc1nn(C)cc1C(C(=O)NC1CCCCC1)N(C(=O)Cc1cccs1)c1ccc(C(C)C)cc1 (centres undefined)	3	-3	-24	5	-5.3*	-3
COc1ccc2nc(SCC(N)=O)[nH]c2c1	-10	10	6	-29	0.13	26
CCOC(=O)C1=NN(C(=O)Nc2cccc(C(F)(F)F)c2)C2C(=O)N(c3cccc(C(F)(F)F)c3)C(=O)C12 (centres undefined)	6	-6	-8	-11	-5.7*	13
CCCc1cc(=O)[nH]c(Nc2ccc(O)cc2)n1	9	-9	-7	-23	1.1	20
CCCC(C)NC(=O)/C=C/c1cccc([N+](=O)[O-])c1 (centres undefined)	1	-1	14	-9	1.8	8
CC(C)OC(=O)NCCOC(=O)Nc1cccc(Cl)c1	12	-12	-11	18	-0.77	-19
Cc1nc(NCc2ccc3c(c2)OCO3)c2oc3ccccc3c2n1	7	-7	-42	-2	-1.5	2
CCc1nc(NCc2ccc3c(c2)OCO3)c2oc3ccccc3c2n1	22	-22	-4	-10	-3.7*	10
Cc1ccc(CNC(=O)CCc2nc(-c3cccs3)no2)cc1	-7	7	-4	25	-5.1*	-27
CCOc1ccc(S(=O)(=O)N2CCCC2)cc1	23	-24	1	3	0.3	-5
CCOC(=O)c1sc(NC(=O)C(CC)OC(=O)C(CC(C)C)NC(=O)c2ccccc2)nc1C (centres undefined)	-5	5	-86	-2	-4*	0
CCCCNC(=O)c1onc(CSc2ccccc2)c1C(=O)O	2	-2	9	12	0.075	-7
Cc1cccc(Nc2ccccc2C(=O)OCC(=O)N(C)C2CCS(=O)(=O)C2)c1C (centres undefined)	-1	1	24	-7	-3.4*	6
CCn1c(SCC(=O)OCC(=O)N2c3ccccc3NC(=O)C2(C)C)nnc1-c1ccco1	0	0	-6	-12	-0.33	13
SMILES	NFkB transloc pot	IL1B NFkB inh	HUVEC tox IL1B	sEH inhibitor	Cav32 inh	sEH activator
COc1ccc(CCNC(=O)CCn2c(=O)[nH]c3cc(OC)c(OC)cc3c2=O)cc1OC	12	-12	1	-4	1.4	4
CN(Cc1ccccc1)S(=O)(=O)c1ccc(NS(=O)(=O)Cc2ccccc2)cc1	-1	1	8	12	-3.8*	-10
CCn1c(=O)c(C(=O)Nn2c(C)nc3ccccc3c2=O)c(O)c2ccccc21	/	/	/	/	-6.1*	/
CCOc1ccc(N(C(C)=O)C2C=CS(=O)(=O)C2)cc1 (centres undefined)	/	/	/	/	-0.029	/
CCCCCC(=O)NC(=S)Nc1ccc(N2CCCCC2)c(Cl)c1	/	/	/	6	-2.1	-6
Cc1cccc(C)c1OCC(=O)Nc1cccc(NC(=O)c2ccco2)c1	-5	5	-30	-4	-4.8*	7
Cc1nc(N2CCc3ccccc32)[nH]c(=O)c1CCC(C)C	1	-1	-13	12	/	-8
CC1CCc2c(sc(NS(=O)(=O)c3ccccc3)c2C(=O)OC(C)C)C1 (centres undefined)	36	-36	-20	5	-5.1*	-5
O=C1c2cnc3nc(SCc4ccc(Cl)cc4)nn3c2CC2c3ccccc3CCN12 (centres undefined)	-7	7	-7	-14	-6.3*	11
CCCN(CCC)C(=O)CSc1nc2ccccc2c(=O)n1C1CCCC1	-7	7	-30	10	-5.6*	-8
COCCCn1c2nc3ccccc3nc2c2c(=O)n(Cc3ccccc3Cl)cnc21	/	/	/	/	0.096	/
COc1ccccc1NC(=O)c1nn(-c2ccc(F)c(F)c2)ccc1=O	9	-9	2	4	1.1	-2
Nc1c(C(=O)NCC2CCCO2)c2nc3ccccc3nc2n1-c1ccccc1 (centres undefined)	3	-3	11	-25	-5.6*	25
NNC(=O)Cn1c(SCc2ccccc2)nc2ccccc21	9	-9	-5	-1	-0.0067	-5
COc1ccc(S(=O)(=O)Nc2ccc(F)c(F)c2)cc1Cl	1	-1	15	0	-3.8	4
CCc1cc([N+](=O)[O-])cc(CC)c1N	-3	3	8	-13	/	14
S=c1[nH]nc(-c2ccccc2Cl)n1CC1CCCO1 (centres undefined)	23	-23	70*	-8	1.3	12
CCOc1ccc2[nH]c(=O)c(C(c3nnnn3Cc3ccco3)N3CCCC(C)C3)cc2c1 (centres undefined)	-1	1	-16	0	-5.9*	0
COc1ccc(-c2oc(NC(C)=O)c(C#N)c2-c2ccc(OC)cc2)cc1	30	-30	0	-6	-0.72	5
O=C(CSc1nnc(-c2ccc3c(c2)OCCO3)o1)N1CCCC1	36	-36	-5	5	/	-4
CCC(=O)Nc1ccc(-c2nnc(SCC(=O)N3CCCCC3)n2C)cc1	-6	6	7	-14	-0.73	12
COc1ccc(S(=O)(=O)N(Cc2cccs2)C2CCCC2)cc1	1	-1	6	7	/	-9
CC(=O)Nc1ccc(NC(=O)CCC(=O)NCCO)cc1	-2	2	2	1	-0.43	-3
Cc1c(NC(=O)c2cccc(F)c2)c(=O)n(-c2ccccc2)n1C	2	-2	77*	6	0.3	-4
CCOC(=O)c1sc(NC(C)=O)cc1C	/	/	/	/	0.59	/
C#C[C@]1(O)CC[C@H]2[C@@H]3CCc4cc(OC5CCCC5)ccc4[C@H]3CC[C@@]21C	/	/	/	/	-0.21	/

Source: PubChem (several laboratories)
